# “And” between values parts separate entries of the source, which are not always exact repeats. Equal entries are not always repeated. In all, about 300,000 compounds went through this assay and about 37,000 (12%) were called active. Cut-off read from the data, not from the text of the source: active = max response mostly above about 13% (no sharp cut-off); inactive = mostly below about 14%. The list comes from a sample in which actives are over-represented; it also holds similar structures and randomly drawn compounds.
# Test: Cycloheximide Counterscreen for Small Molecule Inhibitors of Shiga Toxin; note: read at 38.3 µM for the half of the compounds with a filed dose; 0% is about no effect
# Details: cell reporter, cycloheximide protein synthesis inhibition counterscreen; active compounds read high
row,Structure (SMILES),max response
1,O=C(NC(=S)Nc1ccccc1N1CCCCC1)c1ccc(F)cc1,4.5% (inactive)
2,CCCCC(CC)C(=O)Nc1ccc(Cl)cn1 (stereo not drawn),-1.66% (inactive)
3,O=C(C[n+]1ccccc1)N/N=C/c1ccc(O)cc1,-3.62% (inactive)
4,N#CCc1ccc(NC(=O)c2ccccc2C(=O)Nc2ccc(CC#N)cc2)cc1,21.8% (active)
5,C=CCN1C2CCCC1CC(NC(=S)Nc1cccc(OC)c1)C2 (stereo not drawn),-2.67% (inactive)
6,COc1ccc(NS(=O)(=O)c2cc(NC(=O)C3CCCCC3)ccc2N2CCOCC2)cc1,-4.24% (inactive)
7,CC(=O)N1CCC(C(=O)Nc2nc(-c3ccccc3)ns2)CC1,0.624% (inactive)
8,Cn1c(Nc2cccc(Cl)c2)nc2ccccc21,33.5% (active)
9,Fc1ccccc1CCNc1nnnn1-c1ccccc1,0.858% (inactive)
10,COCCNc1cc(-c2ccccc2)nc2cc(-c3cccc(F)c3)nn12,-0.87% (inactive)
11,COc1ccccc1N=Cc1c(O)c2ccccc2oc1=O,9.95% (inactive)
12,CN(Cc1ccc(F)cc1)C(=O)COc1ccc2ccccc2c1,20.1% (inactive)
13,CCOc1ccccc1/C=N/Nc1nc2ccccc2o1,11.2% (active)
14,CCOC(=O)c1ccccc1CN1C(=O)c2ccccc2S1(=O)=O,0.941% (inactive)
15,CCOC(=O)C1CCN(Cc2c(C(=O)N3CCOCC3)nc3c(C)cccn23)CC1,-0.834% (inactive)
16,CCCNC(=S)N1CCC(NC(=O)c2ccc(OC)cc2)CC1,-1.83% (inactive)
17,Cc1ccc(Nc2ccc(C(N)=O)cc2[N+](=O)[O-])cc1,14.3% (active)
18,Cc1ccc(Cn2ccc(NC(=O)c3cc(C(C)C)on3)n2)cc1,48% (active)
19,Cc1ccc(-c2noc(-c3ccccc3C(=O)NCC3CCCO3)n2)cc1 (stereo not drawn),27.2% (active)
20,Cn1c(=NC(=O)C2CC2)sc2cc(F)cc(F)c21,-0.185% (inactive)
21,Cc1ccc(C2Nc3cccc4cccc(c34)N2)cc1,2.47% (inactive)
22,Cc1ccccc1-n1cc(CNC(=O)C2CCC(=O)N(C3CC3)C2)cn1 (stereo not drawn),-1.75% (inactive)
23,Cc1nc(SCC(=O)NC2CCCC2)[nH]c(=O)c1C,0.618% (inactive)
24,CC(=O)NCCC(=O)Nc1nc(-c2ccc3c(c2)OCCO3)cs1,36.2% (active)

row,Structure (SMILES),max response
1,O=C(CCCCCn1c(=S)[nH]c2cc3c(cc2c1=O)OCO3)N1CCN(c2ccc(F)cc2)CC1,10.7% (inactive)
2,Cc1ccc(C(=O)NC23CC4CC(CC(C4)C2)C3)c(Cl)c1,11.3% (inactive)
3,COCCCNC(=O)c1ccc2c(c1)ncn2-c1ccccc1OC,10.4% (inactive)
4,C=CCN1C(=NC(=O)COc2ccccc2)SC2CS(=O)(=O)CC21 (stereo not drawn),-13.1% (inactive)
5,CCN(CC)C(=O)COc1coc(CN2CCN(Cc3ccccc3)CC2)cc1=O,-3.15% (inactive)
6,Cc1ccc(C2=N/C(=C\c3ccc(OS(=O)(=O)c4ccc(C)cc4)cc3)C(=O)O2)cc1,0.746% (inactive)
7,CCOc1cc(C(=S)N2CCOCC2)ccc1O,-1.42% (inactive)
8,Cc1ccc(CN2CCC(n3nccc3NC(=O)CCCc3ccccc3)CC2)o1,2.06% (inactive)
9,O=C(Nc1ccon1)c1cccc(Cl)c1,8.4% (inactive)
10,Cc1cccnc1NC(=O)Cn1c(=O)oc2ccccc21,-0.475% (inactive)
11,CC(NC(=O)c1cc(=O)[nH]c2ccccc12)c1ccc(F)cc1F (stereo not drawn),-4.29% (inactive)
12,Cc1ccc(NC(=S)N(CCN2CCCCC2)Cc2ccco2)cc1C,6.6% (inactive)
13,Cc1ccc(C2CC2C(=O)NN)cc1 (stereo not drawn),4.7% (inactive)
14,Cc1nn(C)cc1CNC(=O)Nc1ccc(Cl)cc1,21.8% (active)
15,Cc1ccccc1OCc1nnc(SCC(=O)N2c3ccccc3Sc3ccc(Cl)cc32)o1,-2.04% (inactive)
16,CC1CCN(C(=O)c2cc3nc(C4CC4)cc(C(F)(F)F)n3n2)CC1,1.99% (inactive)
17,CCO[C@@H]1OC(C(=O)NC2CC2)=C[C@H](C)[C@H]1CCCO,-1.17% (inactive)
18,CCOc1ccc(C(=O)Nc2cccc(SC)c2)cc1,43.4% (active)
19,Cc1cc(=O)oc2c(C)c(OCC(=O)NCCN3CCOCC3)ccc12,7.13% (inactive)
20,COc1ccc(NC(=O)CCN2C(=O)/C(=C/c3ccc4c(c3)OCO4)SC2=S)cc1,-1.34% (inactive)
21,Clc1ccc(CN2CCCCCC2)cc1Cl,-3.66% (inactive)
22,COc1ccccc1NC(=O)CN(c1ccccc1OC)S(=O)(=O)c1ccccc1,-1.65% (inactive)
23,Cc1n[nH]c(=O)nc1N/N=C/c1cccs1,25.7% (active)
24,Cc1ccc2nc(NC(=O)C3CCN(S(=O)(=O)c4ccc5c(c4)oc(=O)n5C)CC3)sc2c1,-6.17% (inactive)

row,Structure (SMILES),max response
1,O=C(Nc1c2c(nn1-c1ccccc1)CS(=O)(=O)C2)C1CCCC1,-1.45% (inactive)
2,COc1ccc(C(=O)NC2CC2)cc1OC1CCN(Cc2ccc(SC)cc2)CC1,10.6% (inactive)
3,O=C(Nc1cccnc1)c1ccc(Cl)cc1[N+](=O)[O-],-1.02% (inactive)
4,CCOCCCNC(=O)c1cc2c(=O)n3ccccc3nc2s1,30.4% (active)
5,CC(C)C[C@@H](COc1ccccc1)N1CCN(CC(C)C)CCC1=O,12.1% (inactive)
6,O=C(/C=C/c1cn(-c2ccccc2)nc1-c1ccc2c(c1)OCCO2)NCCCN1CCOCC1,13.7% (inactive)
7,CN(C)S(=O)(=O)c1cccc(C(=O)OCC(=O)N2CCCC2=O)c1,-2.94% (inactive)
8,Cc1ccc(OC(=O)c2cncc(Br)c2)c(C)c1,-1.19% (inactive)
9,CCCCN1C(=O)C(C)=C(C)C1OCCc1ccc(OC)c(OC)c1 (stereo not drawn),-1.75% (inactive)
10,O=C(CSc1nnc(-c2ccc(NS(=O)(=O)c3ccccc3)cc2)o1)NCC1CCCO1 (stereo not drawn),-1.17% (inactive)
11,CCOc1ccc(C(=O)COC(=O)c2ccc(-n3cnnn3)cc2)cc1,1.17% (inactive)
12,COc1cccc(CNC(=O)C2CC(=O)N(C3CCCCCCC3)C2)c1 (stereo not drawn),24.6% (inactive)
13,Cc1nc2ccccc2cc1OCc1ccc(F)cc1,37.2% (active)
14,COC(=O)c1ccc(OC(=O)c2cnccn2)cc1,-7.13% (inactive)
15,CC(C)C(C)NC(=O)COc1nc2ccccc2nc1N(C)C1CCCCC1 (stereo not drawn),-4.63% (inactive)
16,O=C(NCc1ccc2c(c1)OCO2)c1cc2c(s1)CS(=O)(=O)C2,-5.16% (inactive)
17,CC(=O)N1CC(C)c2scc(C)[n+]2-c2ccccc21 (stereo not drawn),-4.21% (inactive)
18,COc1cc(N=Cc2c(O)c3ccccc3oc2=O)c(OC)cc1Cl,0.554% (inactive)
19,CCOC(=O)c1ccc(NNC(C)=O)c([N+](=O)[O-])c1,16.3% (inactive)
20,COc1ccc(-c2ccnc(SCC(=O)N3CCOCC3)n2)cc1,2.08% (inactive)
21,Cc1ccc(S(=O)(=O)NCC2CCC(C(=O)N3CCOCC3)CC2)cc1 (stereo not drawn),3.28% (inactive)
22,COc1cc(C(CCN2CCN(c3ccccc3)CC2)c2c(OC)cc(OC)c3ccc(=O)oc23)cc(OC)c1OC (stereo not drawn),-1.52% (inactive) and 15.6% (inactive)
23,CC(=O)c1ccc2c(ccc3ccccc32)c1,67.2% (active)
24,CCN(CC)S(=O)(=O)c1ccc(NC(=O)c2cnc(C)cn2)cc1,0.654% (inactive)

row,Structure (SMILES),max response
1,O=C(Nc1nc(-c2ccc3c(c2)OCO3)cs1)c1ccncc1,21% (active)
2,CCN(c1ccc(NC(=O)COC(=O)CCc2nc3ccccc3n2-c2ccccc2)cc1)C(C)C,6.5% (inactive)
3,CCSc1ccccc1C(=O)Nc1ccc2c(c1)OCO2,21.7% (active)
4,NS(=O)(=O)c1ccc(NC(=O)COC(=O)c2cc3ccccc3oc2=O)cc1,10.3% (active)
5,CCC(C)(C)n1nnnc1CN1CCN(c2nc3ccc(C)cc3cc2C#N)CC1,-1.82% (inactive)
6,Oc1ccc(-c2onc3ccc(Cl)cc23)cc1,15.4% (inactive)
7,COc1ccc(CN2CCCC(N3CCc4ccccc4C3)C2)c(O)c1 (stereo not drawn),-0.856% (inactive)
8,COc1ccc(/C=N/Nc2nc3ccccc3o2)cc1OC,32.2% (active)
9,Cc1ccc(/C=C2\SC(=S)N(CCC(=O)Nc3ccc(O)cc3)C2=O)cc1,0.318% (inactive)
10,CC1CN(CCCOc2ccccc2-c2ccccc2)CC(C)O1 (stereo not drawn),-3.01% (inactive)
11,CC(=O)N1c2ccc(S(=O)(=O)N3CCC(C(=O)NCc4ccc(F)cc4)CC3)cc2CC1C (stereo not drawn),-3.6% (inactive)
12,O=C(CNC(=O)C(c1ccccc1)c1ccccc1)N/N=C\c1ccc2c(c1)OCO2,35.9% (active)
13,O=C1Nc2ccc([N+](=O)[O-])cc2C1=Nc1cccc(CO)c1,-2.88% (inactive)
14,O=C(Nc1ccc(C(=O)O)cc1)/C(=C\c1ccccc1)NC(=O)c1ccc(Br)cc1,-2.74% (inactive)
15,COc1ccc(/C=N/N(C)C2=NS(=O)(=O)c3ccccc32)cc1OC,-4.65% (inactive)
16,CC(=O)c1cc(CN2CCC(n3nccc3NC(=O)c3ccccc3Cl)CC2)cs1,-1.43% (inactive)
17,CC(=O)c1cccc(NC(=O)COc2ccc(S(=O)(=O)N3CCOCC3)cc2)c1,0.879% (inactive)
18,CCN(CC)c1ccc2c(Nc3ccccc3)c(C=O)c(=O)oc2c1,17.7% (active)
19,CC(=O)Nc1ccc(C(=O)Nc2nc(-c3cc(C)n(Cc4ccccc4)c3C)cs2)cc1,-2.65% (inactive)
20,O=C(CCn1nnnc1CN1CCOCC1)N1CCC(c2ccccc2Cl)C1 (stereo not drawn),-3.06% (inactive)
21,O=C(CCc1c[nH]c2ccccc12)NCCOc1ccccc1,25.1% (inactive)
